Records with an inconclusive call do not appear. Calls of active or inactive are those of the source. Calls come from the whole dose curve; as a rule, active = well fitted inhibition curve with a large enough effect; inconclusive = small, poorly fitted or top-dose-only effect; inactive = flat fitted curve, though single readings scatter.
Assays:
Test in all cases: qHTS profiling for inhibitors of Plasmodium falciparum proliferation (AID 504749); note: nearly all actives have a fitted effect of over 60% in size
Conditions in all cases: P. falciparum in erythrocytes, SYBR Green DNA, 72 h; series mostly up to 28.7 µM
DIV17 = system: DIV17
How it was run: (§1)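 Parasite proliferation within erythrocytes, 72 h exposure. Endpoint: SYBR Green I fluorescence after overnight lysis at room temperature. Controls: 0.29 uM artemisinin, DMSO.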

DIV30 = system: DIV30
How it was run: as §1

Dd2 = system: Dd2
How it was run: as §1

ECU = system: ECU
How it was run: as §1

FAB9 = system: FAB9
How it was run: as §1

GB4 = system: GB4
How it was run: as §1

HB3 = system: HB3
How it was run: as §1

ICS = system: ICS
How it was run: as §1

JCK = system: JCK
How it was run: as §1

N140 = system: N140
How it was run: as §1

P93_24 = system: P93_24
How it was run: as §1

P94_40 = system: P94_40
How it was run: as §1

PAD = system: PAD
How it was run: as §1

PC15 = system: PC15
How it was run: as §1

PC26 = system: PC26
How it was run: as §1

PC49 = system: PC49
How it was run: as §1

SC27B = system: SC27B
How it was run: as §1

TAB109 = system: TAB109
How it was run: as §1

TAB113 = system: TAB113
How it was run: as §1

TAB165 = system: TAB165
How it was run: as §1

Measured: Potency

CCOC(=O)C(C#N)=C(c1ccccc1)c1ccccc1
inactive: all assays above

C=C[C@@]1(C)CC(=O)[C@]2(O)[C@@]3(C)[C@@H](O)CCC(C)(C)[C@@H]3[C@H](O)[C@H](OC(C)=O)[C@@]2(C)O1
inactive: all assays above

Nc1ccc(S(=O)(=O)NCc2ccccc2)cc1
inactive: all assays above

CC1=C(C(=O)O)N2C(=O)[C@@H](NC(=O)[C@H](N)c3ccccc3)[C@H]2SC1
inactive: all assays above

CNCCc1ccccn1
inactive: all assays above

CCc1oc2ccccc2c1C(=O)c1cc(I)c(O)c(I)c1
inactive: all assays above

Cc1nc(-c2ccc(Cl)cc2)oc1COC(C)(C)C(=O)O
inactive: all assays above

Oc1ccccc1C=NCc1ccccc1
inactive: all assays above

Nc1ccc(S(=O)(=O)Nc2cnc3ccccc3n2)cc1
inactive: all assays above

COc1ccc(-c2cc(C(F)F)nn2-c2ccc(S(N)(=O)=O)cc2)cc1F
inactive: all assays above

CCOc1ccccc1C(N)=O
inactive: all assays above

CCOc1cc(OCC)c(C(=O)CCC(=O)O)cc1OCC
inactive: all assays above

O=C(O)CCNC(=O)c1ccccc1
inactive: all assays above

O=C(NCCc1c[nH]c2ccccc12)c1cccnc1
inactive: all assays above

NS(=O)(=O)c1cc(C(=O)O)cc(N2CCCC2)c1Oc1ccccc1
inactive: all assays above

Cc1c(-c2ccccc2)oc2c(C(=O)OCCN3CCCCC3)cccc2c1=O
inactive: all assays above

N#CCC(=O)NN
inactive: all assays above

CCCN(CCC)S(=O)(=O)c1ccc(C(=O)O)cc1
inactive: all assays above

CCc1oc2ccccc2c1C(=O)c1cc(Br)c(O)c(Br)c1
inactive: all assays above

NCCNC(=O)c1ccc(Cl)cn1
inactive: all assays above

CC(=O)NC(=O)c1ccccc1O
inactive: all assays above

CC(C)Cn1cnc2c1c(=O)n(C)c(=O)n2C
inactive: all assays above

O=C(O)c1ccc(S(=O)(=O)N(Cl)Cl)cc1
inactive: all assays above

CC(=O)Nc1ccc(CC(=O)O)cc1
inactive: all assays above

CCC1Nc2cc(Cl)c(S(N)(=O)=O)cc2S(=O)(=O)N1 (stereo not given)
inactive: all assays above
